# Measurements taken from publication PMC5540273 (PLoS ONE, 2017).
# How the values were obtained:
# Details in all cases: concentration: 1 μM, replicates: in singlicate; n = 1
# MTOR = test system: MTOR
# MUSK = test system: MUSK
# MYLK2 = test system: MYLK2
# MYLK4 = test system: MYLK4
# MYLK = test system: MYLK
# MYO3A = test system: MYO3A
# MYO3B = test system: MYO3B
# NDR1 = test system: T1, NDR1
# T1 construct: gene STK38
# NDR2 = test system: NDR2
# NEK10 = test system: NEK10
# NEK11 = test system: NEK11
# NEK1 = test system: NEK1
# NEK2 = test system: NEK2
# NEK3 = test system: NEK3
# NEK4 = test system: NEK4
# NEK5 = test system: NEK5
# NEK6 = test system: NEK6
# NEK7 = test system: NEK7
# NEK9 = test system: NEK9
# NIK = test system: T2, NIK
# T2 construct: gene MAP3K14
# 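Also: KINOMEscan kinase panel screen.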
SMILES,%Inh (MTOR),%Inh (MUSK),%Inh (MYLK2),%Inh (MYLK4),%Inh (MYLK),%Inh (MYO3A),%Inh (MYO3B),%Inh (NDR1),%Inh (NDR2),%Inh (NEK10),%Inh (NEK11),%Inh (NEK1),%Inh (NEK2),%Inh (NEK3),%Inh (NEK4),%Inh (NEK5),%Inh (NEK6),%Inh (NEK7),%Inh (NEK9),%Inh (NIK)
Cc1ccc(C(=O)N2CC[C@@H](O)C2)cc1-n1c(C)cc(OCc2ccc(F)cc2F)c(Br)c1=O,45%,9%,0%,0%,0%,0%,0%,26%,0%,0%,0%,0%,0%,31%,0%,0%,0%,0%,0%,0%
CSc1cccc2c(-c3ccncn3)c(-c3ccc(F)cc3)nn12 [GW514786],24%,7%,0%,0%,23%,13%,0%,13%,12%,2%,0%,0%,0%,0%,15%,7%,0%,0%,1%,14%
COc1ccc(Nc2nccc(NCCNC(=O)c3cc4ccccc4s3)n2)cc1 [GSK1379896],0%,8%,0%,6%,18%,5%,0%,9%,0%,0%,3%,0%,22%,0%,14%,13%,0%,0%,21%,7%
CCn1c(-c2nonc2N)nc2c(C#CC(C)(C)O)nc(OC[C@H](N)c3ccccc3)cc21 [GSK943949],20%,0%,0%,0%,12%,0%,0%,34%,2%,34%,0%,0%,0%,3%,0%,0%,14%,0%,0%,72%
Oc1cc(Nc2ccnc3cc(I)ccc23)ccc1F [GW552771],11%,5%,0%,1%,17%,0%,0%,0%,0%,9%,0%,0%,0%,1%,38%,0%,0%,0%,0%,0%
O=C(Nc1ccccc1F)NC1CCN(c2ccnc(Nc3ccc(F)cc3)n2)CC1 [GSK1379800],17%,3%,16%,10%,8%,37%,0%,7%,0%,5%,7%,0%,0%,13%,0%,33%,0%,0%,0%,9%
O=C(Nc1n[nH]c2nc(-c3ccc(O)cc3)ccc12)C1CC1 [SB-710363],0%,0%,79%,31%,35%,62%,9%,0%,4%,0%,0%,0%,3%,17%,2%,0%,0%,12%,0%,2%
CC(C)c1nc(-c2cccc(NS(=O)(=O)c3c(F)cccc3F)c2F)c(-c2ccnc(Nc3ccc(N4CCOCC4)nc3)n2)s1 [GSK2008607],10%,10%,0%,0%,18%,78%,65%,62%,65%,0%,98.6%,82%,99.1%,1%,51%,26%,99.1%,92.9%,93.6%,0%
FC(F)(F)c1ccc(/C=C/c2cncnc2Nc2ccc3[nH]c(Cc4ccccc4)nc3c2)cc1 [GW709199],28%,15%,2%,25%,15%,0%,30%,21%,0%,0%,9%,0%,0%,30%,0%,23%,13%,0%,2%,0%
C[C@@H](Oc1cc(-n2cnc3cc(-c4ccnc(NCCS(C)(=O)=O)c4)ccc32)sc1C(N)=O)c1ccccc1Cl [GSK907232],2%,30%,53%,2%,10%,13%,0%,0%,0%,0%,0%,72%,98.8%,3%,0%,89%,4%,12%,74%,0%
Cn1cc(-c2[nH]c3cc(NC(=O)[C@H](N)C4CCCCC4)cc4c3c2C=NNC4=O)cn1,17%,12%,47%,98.7%,24%,5%,0%,93.1%,75%,54%,89%,70%,21%,32%,0%,54%,2%,0%,11%,3%
Cc1ccc(C)c(NC(=O)NC2CCN(c3ccnc(Nc4ccc(F)cc4)n3)C2)c1 (centres unmarked) [GSK1379720],15%,5%,0%,0%,2%,5%,0%,0%,0%,9%,15%,0%,0%,8%,27%,4%,0%,0%,0%,22%
CCCCc1nn2ncccc2c1-c1ccnc(Nc2ccc(N3CCN(C)CC3)cc2)n1 [GW684941],16%,98.2%,41%,26%,4%,0%,0%,18%,0%,65%,62%,0%,53%,9%,14%,0%,0%,0%,0%,11%
Clc1ccc(-c2nn3ncccc3c2-c2ccnc(Nc3ccc4c(c3)OCCO4)n2)cc1 [GW829116],0%,0%,0%,0%,0%,7%,1%,34%,8%,0%,0%,0%,0%,12%,0%,0%,0%,0%,0%,10%
COC(=O)Nc1nc2cc(Oc3ccc(NC(=O)Nc4cc(C(F)(F)F)ccc4F)cn3)ccc2[nH]1.Cl.Cl [GW681170],2%,99.4%,0%,0%,16%,21%,0%,20%,14%,7%,34%,0%,0%,0%,0%,0%,0%,0%,35%,26%
COc1cccc(-c2ccc3c(NC(=O)C4CC4)n[nH]c3n2)c1 [SB-710903],20%,0%,78%,6%,11%,45%,0%,10%,16%,20%,36%,0%,0%,18%,0%,6%,0%,0%,0%,0%
CCc1ccc(-c2ccc3c(c2)-c2c(cnn2C)S(=O)(=O)N3C)cc1,0%,14%,0%,1%,0%,16%,25%,0%,0%,9%,0%,0%,5%,0%,0%,0%,0%,0%,0%,0%

SMILES,%Inh (MTOR),%Inh (MUSK),%Inh (MYLK2),%Inh (MYLK4),%Inh (MYLK),%Inh (MYO3A),%Inh (MYO3B),%Inh (NDR1),%Inh (NDR2),%Inh (NEK10),%Inh (NEK11),%Inh (NEK1),%Inh (NEK2),%Inh (NEK3),%Inh (NEK4),%Inh (NEK5),%Inh (NEK6),%Inh (NEK7),%Inh (NEK9),%Inh (NIK)
Fc1ccc(-c2ncn(C3CCNCC3)c2-c2ccnc(Oc3ccc(-c4ccccc4)cc3)n2)cc1 [SB-245391],0%,40%,0%,21%,16%,24%,17%,31%,13%,0%,24%,36%,25%,13%,0%,4%,17%,0%,7%,31%
O=c1[nH]cc(-c2ccc(N3CCOCC3)cc2)c2sc(-c3cn[nH]c3)cc12 [GSK2276055],8%,0%,3%,48%,18%,53%,0%,30%,29%,0%,0%,19%,19%,16%,0%,0%,0%,39%,53%,17%
Cc1ccc(F)c(C(=O)Nc2cccc(-c3nn4ccccc4c3-c3ccnc(Nc4cccc(F)c4)n3)c2)c1F [GSK361061],13%,22%,17%,0%,33%,10%,0%,15%,0%,11%,0%,0%,0%,8%,18%,12%,9%,14%,16%,5%
Cl.c1ccc(-c2ccc3c(Nc4ccc5[nH]ncc5c4)ccnc3c2)nc1 [GW440137],7%,7%,5%,11%,26%,36%,0%,8%,10%,1%,0%,0%,0%,11%,0%,13%,0%,0%,7%,10%
O=C(Nc1n[nH]c2cc(-c3ccoc3)ccc12)C1CC1 [SB-738481],0%,0%,89%,19%,29%,0%,0%,6%,0%,0%,4%,0%,8%,2%,1%,0%,11%,16%,0%,9%
C[C@@H]1CC[C@@H](C(=O)Nc2ccccc2)CN1c1cc(-c2ccc3c(N)n[nH]c3c2)nc(N)n1 [GSK2286062],0%,0%,0%,5%,15%,33%,0%,13%,0%,7%,0%,1%,0%,4%,0%,7%,0%,0%,8%,0%
COc1cc(Nc2nccc(-c3c(-c4cccc(NC(=O)c5c(F)cccc5F)c4)nn4ncccc34)n2)cc(OC)c1OC [GSK327238],8%,25%,10%,7%,9%,38%,40%,20%,0%,15%,0%,0%,92.7%,0%,12%,58%,17%,18%,41%,13%
COc1cc(Nc2ncc3c(C)nc(-c4cc5ccccc5[nH]4)n3n2)cc(OC)c1OC [GW869516],14%,47%,0%,39%,0%,0%,0%,10%,0%,0%,86%,16%,70%,89%,41%,99%,99.6%,99.7%,90%,0%
Cl.NC(=O)c1cccc(Nc2nccc(Nc3ccc(Oc4c(Cl)cccc4Cl)c(Cl)c3)n2)c1 [GW659009],0%,5%,0%,0%,0%,0%,0%,17%,0%,0%,0%,0%,1%,87%,3%,26%,86%,5%,6%,14%
Cc1ccc(S(=O)(=O)Nc2ccc(Nc3nccc(Nc4cccc5[nH]ncc45)n3)cc2)cc1 [GSK581271],5%,12%,17%,50%,0%,9%,0%,0%,0%,3%,27%,0%,4%,0%,20%,5%,0%,0%,11%,0%
Cc1ccc(C(=O)Nc2ccc(Nc3ccnc4cc(-c5nccs5)ccc34)cc2O)cc1.Cl [GW494702],6%,4%,11%,0%,0%,34%,6%,2%,9%,0%,40%,0%,0%,0%,3%,0%,0%,0%,0%,12%
O=C(O)C(F)(F)F.O=C(O)C(F)(F)F.O=c1[nH]ccc2nc(N[C@@H]3CCCNC3)nc(Nc3ccc(S(=O)(=O)N4CCOCC4)cc3)c12 [GSK2177277],9%,98.2%,33%,91.3%,96.9%,52%,0%,97.4%,74%,93.6%,0%,62%,80%,89%,96.1%,51%,46%,35%,14%,87%
NCCCC(NC(=O)c1cc(Br)c(-c2ccnc3[nH]ccc23)s1)c1ccccc1.O=C(O)C(F)(F)F.O=C(O)C(F)(F)F (centres unmarked) [GSK1287544],3%,8%,30%,99.6%,23%,0%,0%,95.7%,86%,20%,0%,74%,9%,0%,9%,88%,16%,0%,17%,16%
CN(C)Cc1ccc(-c2ccc3c(Nc4ccc(Oc5ccccn5)cc4)ccnc3c2)o1 [GW567148],8%,0%,0%,0%,4%,0%,0%,6%,0%,13%,8%,0%,0%,0%,21%,0%,0%,0%,0%,12%
CNC(=O)c1ccccc1Nc1nc(Nc2ccc(N3CCOCC3)cc2)ncc1Cl.Cl [GSK1576028],8%,74%,74%,99.9%,94%,48%,0%,97.9%,91.3%,24%,85%,86%,89%,93.3%,65%,100%,98.6%,98%,97.7%,36%
CC(C)(C)c1ccc2nccc(Nc3cccc(O)c3)c2c1 [GW856795],0%,0%,0%,0%,20%,6%,5%,0%,0%,0%,22%,0%,11%,13%,0%,0%,0%,0%,0%,9%
COc1cc2c(cc1OCCN1CCNCC1)ncc1c3ccc(C#N)cc3[nH]c21,19%,0%,68%,70%,47%,0%,0%,3%,0%,20%,7%,0%,41%,29%,100%,0%,15%,0%,0%,65%
